Common to all, as to assay: DAPPL (digital affinity profiling via proximity ligation, sequencing); 10 mM Tris-HCl pH 7.5, 50 mM NaCl, 1 mM DTT, 4% glycerol, room temperature, 30 min; GST-TFs on glutathione beads, 16-mer random dsDNA library, 0.1% formaldehyde crosslink after washing; high values mean tight binding
For one experiment, the target named is T1, FEV (Homo sapiens, UniProt Q99581 1-238).
T1 sequence: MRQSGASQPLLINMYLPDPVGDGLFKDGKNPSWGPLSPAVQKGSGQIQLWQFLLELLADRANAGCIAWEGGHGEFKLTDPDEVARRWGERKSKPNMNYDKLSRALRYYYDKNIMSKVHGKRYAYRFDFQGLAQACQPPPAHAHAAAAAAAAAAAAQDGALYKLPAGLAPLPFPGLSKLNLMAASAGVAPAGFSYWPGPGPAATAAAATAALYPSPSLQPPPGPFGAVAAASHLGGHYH
The settings on record: protein: recombinant; tags: N-terminal GST; dsDNA, one strand shown. Summed up:
(§1)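 Human transcription factors were made in yeast as GST fusions, captured on glutathione beads and barcoded with DNA. With a tag-only sample included, the pool was incubated with 200 nmole of a random double-stranded 16-mer DNA library in Tris/NaCl/DTT/glycerol buffer at room temperature for 30 min, then crosslinked with 0.1% formaldehyde after washing, ligated by proximity, amplified and sequenced. For binding signal, each hexamer's read frequency for a factor is divided by its frequency for the tag-only sample.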

A further experiment concerns the target ETV5 (Homo sapiens, UniProt P41161 1-510). The conditions noted are these: protein: recombinant; tags: N-terminal GST; dsDNA, one strand shown. The method in brief:
as §1

For another experiment, the target named is HSF1 (Homo sapiens, UniProt Q00613 1-529). The settings on record: protein: recombinant; tags: N-terminal GST; chain copies: 3; dsDNA, one strand shown. The method in brief: as §1
HSF1, sequence (Q00613 whole entry): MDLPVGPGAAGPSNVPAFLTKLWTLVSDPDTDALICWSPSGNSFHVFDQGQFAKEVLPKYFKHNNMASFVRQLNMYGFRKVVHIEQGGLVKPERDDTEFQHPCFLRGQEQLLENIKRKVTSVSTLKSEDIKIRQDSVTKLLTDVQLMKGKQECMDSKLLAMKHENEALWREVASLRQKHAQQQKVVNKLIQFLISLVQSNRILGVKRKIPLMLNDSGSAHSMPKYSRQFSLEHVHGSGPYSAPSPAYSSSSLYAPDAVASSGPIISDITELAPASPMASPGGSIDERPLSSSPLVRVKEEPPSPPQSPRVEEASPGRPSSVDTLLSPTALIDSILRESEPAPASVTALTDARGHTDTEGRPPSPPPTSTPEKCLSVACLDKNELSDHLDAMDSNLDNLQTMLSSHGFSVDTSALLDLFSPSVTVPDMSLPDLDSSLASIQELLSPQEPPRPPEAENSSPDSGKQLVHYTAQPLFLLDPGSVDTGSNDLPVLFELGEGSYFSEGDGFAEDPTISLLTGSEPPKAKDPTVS
The next experiment addresses T2, SPIC (Homo sapiens, UniProt Q8N5J4 1-248).
T2 sequence: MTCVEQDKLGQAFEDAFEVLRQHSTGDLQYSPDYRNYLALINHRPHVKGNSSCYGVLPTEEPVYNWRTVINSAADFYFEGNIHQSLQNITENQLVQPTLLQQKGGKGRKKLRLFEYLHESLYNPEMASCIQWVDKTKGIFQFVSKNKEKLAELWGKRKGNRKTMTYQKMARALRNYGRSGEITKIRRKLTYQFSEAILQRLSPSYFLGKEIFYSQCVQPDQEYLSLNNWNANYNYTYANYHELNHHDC
The settings on record: protein: recombinant; tags: N-terminal GST; dsDNA, one strand shown. The method in brief: as §1

Another experiment deals with ELF4 (Homo sapiens, UniProt Q99607 1-663). The settings on record: protein: recombinant; tags: N-terminal GST; dsDNA, one strand shown. The method in brief: as §1
ELF4, sequence (Q99607 whole entry): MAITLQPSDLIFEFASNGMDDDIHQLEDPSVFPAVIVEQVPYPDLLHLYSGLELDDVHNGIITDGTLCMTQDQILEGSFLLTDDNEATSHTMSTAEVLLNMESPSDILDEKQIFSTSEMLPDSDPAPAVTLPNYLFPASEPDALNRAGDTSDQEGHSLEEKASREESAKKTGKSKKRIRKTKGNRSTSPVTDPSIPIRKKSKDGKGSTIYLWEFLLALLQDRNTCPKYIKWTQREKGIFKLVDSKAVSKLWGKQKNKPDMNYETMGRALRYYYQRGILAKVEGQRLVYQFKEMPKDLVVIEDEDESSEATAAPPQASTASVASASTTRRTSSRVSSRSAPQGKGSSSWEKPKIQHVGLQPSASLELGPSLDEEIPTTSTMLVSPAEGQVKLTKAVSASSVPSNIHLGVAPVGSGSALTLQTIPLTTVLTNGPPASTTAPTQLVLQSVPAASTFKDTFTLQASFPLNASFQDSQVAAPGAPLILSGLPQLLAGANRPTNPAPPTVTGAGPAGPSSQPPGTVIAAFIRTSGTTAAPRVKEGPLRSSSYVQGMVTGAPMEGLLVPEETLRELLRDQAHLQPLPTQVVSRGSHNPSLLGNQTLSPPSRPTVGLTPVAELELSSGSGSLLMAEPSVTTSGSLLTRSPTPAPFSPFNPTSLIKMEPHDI
A further experiment concerns the target T3, ELK4 (Homo sapiens, UniProt P28324-2 1-405).
T3 sequence: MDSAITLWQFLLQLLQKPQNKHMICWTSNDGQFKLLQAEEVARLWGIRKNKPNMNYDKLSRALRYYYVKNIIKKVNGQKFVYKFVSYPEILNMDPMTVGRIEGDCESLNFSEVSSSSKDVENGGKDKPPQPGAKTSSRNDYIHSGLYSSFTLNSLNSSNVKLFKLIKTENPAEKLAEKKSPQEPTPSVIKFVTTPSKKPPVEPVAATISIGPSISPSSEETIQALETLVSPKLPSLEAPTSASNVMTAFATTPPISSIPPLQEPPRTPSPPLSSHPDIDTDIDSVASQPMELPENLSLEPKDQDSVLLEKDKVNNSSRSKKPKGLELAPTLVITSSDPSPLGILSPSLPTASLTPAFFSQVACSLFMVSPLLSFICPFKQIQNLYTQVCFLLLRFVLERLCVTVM
The conditions noted are these: protein: recombinant; tags: N-terminal GST; dsDNA, one strand shown. The method in brief: as §1

In the next experiment the target is T4, ETV2 (Homo sapiens, UniProt O00321 1-342).
T4 sequence: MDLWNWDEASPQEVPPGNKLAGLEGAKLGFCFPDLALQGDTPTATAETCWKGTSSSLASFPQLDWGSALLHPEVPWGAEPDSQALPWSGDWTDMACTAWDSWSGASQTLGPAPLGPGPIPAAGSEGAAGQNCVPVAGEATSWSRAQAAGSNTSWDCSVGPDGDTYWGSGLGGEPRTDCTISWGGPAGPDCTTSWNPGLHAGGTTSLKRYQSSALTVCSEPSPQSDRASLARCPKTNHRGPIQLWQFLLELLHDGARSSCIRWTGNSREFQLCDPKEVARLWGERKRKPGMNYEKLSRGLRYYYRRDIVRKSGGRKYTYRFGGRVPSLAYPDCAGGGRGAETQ
The conditions noted are these: protein: recombinant; tags: N-terminal GST; dsDNA, one strand shown. The method in brief: as §1

For a further experiment, the target named is T5, ELF3 (Homo sapiens, UniProt P78545 1-371).
T5 sequence: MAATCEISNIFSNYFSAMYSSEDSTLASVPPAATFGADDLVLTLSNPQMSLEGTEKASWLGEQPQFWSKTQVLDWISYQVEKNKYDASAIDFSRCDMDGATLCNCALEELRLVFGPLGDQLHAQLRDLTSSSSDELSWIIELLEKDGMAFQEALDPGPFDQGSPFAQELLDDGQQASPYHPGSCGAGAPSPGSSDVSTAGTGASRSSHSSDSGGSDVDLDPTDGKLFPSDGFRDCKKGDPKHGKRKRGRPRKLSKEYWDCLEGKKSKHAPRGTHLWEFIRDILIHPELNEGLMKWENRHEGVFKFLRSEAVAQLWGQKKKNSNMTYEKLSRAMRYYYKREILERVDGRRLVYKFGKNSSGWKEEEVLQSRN
The settings on record: protein: recombinant; tags: N-terminal GST; dsDNA, one strand shown. The method in brief: as §1

Another experiment has as its target CRX (Homo sapiens, UniProt O43186 1-299). The conditions noted are these: protein: recombinant; tags: N-terminal GST; dsDNA, one strand shown. The method in brief:
as §1

Another experiment deals with ETV1 (Homo sapiens, UniProt P50549 1-477). The conditions noted are these: protein: recombinant; tags: N-terminal GST; dsDNA, one strand shown. The method in brief:
as §1

Another experiment has as its target T6, ERF (Homo sapiens, UniProt P50548 1-548).
T6 sequence: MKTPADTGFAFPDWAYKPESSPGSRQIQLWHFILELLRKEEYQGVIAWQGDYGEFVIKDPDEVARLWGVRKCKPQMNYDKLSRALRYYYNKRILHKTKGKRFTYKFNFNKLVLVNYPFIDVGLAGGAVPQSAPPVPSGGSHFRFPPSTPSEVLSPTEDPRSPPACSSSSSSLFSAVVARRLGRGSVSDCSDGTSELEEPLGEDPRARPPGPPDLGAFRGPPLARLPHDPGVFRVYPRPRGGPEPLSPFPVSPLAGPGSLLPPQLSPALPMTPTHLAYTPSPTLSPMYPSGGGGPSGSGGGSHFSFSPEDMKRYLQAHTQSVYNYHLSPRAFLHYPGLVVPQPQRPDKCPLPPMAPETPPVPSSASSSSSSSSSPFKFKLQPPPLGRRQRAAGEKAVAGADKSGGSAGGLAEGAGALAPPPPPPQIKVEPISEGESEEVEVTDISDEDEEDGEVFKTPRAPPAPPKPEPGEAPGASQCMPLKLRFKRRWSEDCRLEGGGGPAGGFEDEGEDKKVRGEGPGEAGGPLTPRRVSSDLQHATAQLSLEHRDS
The conditions noted are these: protein: recombinant; tags: N-terminal GST; dsDNA, one strand shown. The method in brief:
as §1

In a further experiment the target is T7, ETV3L (Homo sapiens, UniProt Q6ZN32 1-361).
T7 sequence: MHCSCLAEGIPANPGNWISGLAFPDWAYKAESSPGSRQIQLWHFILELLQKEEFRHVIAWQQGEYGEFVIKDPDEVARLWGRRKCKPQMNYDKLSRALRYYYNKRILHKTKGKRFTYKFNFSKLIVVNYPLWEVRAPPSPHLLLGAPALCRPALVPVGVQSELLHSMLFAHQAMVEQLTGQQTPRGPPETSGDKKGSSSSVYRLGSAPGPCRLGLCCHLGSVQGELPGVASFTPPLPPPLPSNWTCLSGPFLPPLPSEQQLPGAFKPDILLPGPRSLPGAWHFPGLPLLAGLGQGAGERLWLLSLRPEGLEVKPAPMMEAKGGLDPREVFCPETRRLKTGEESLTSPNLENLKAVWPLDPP
The conditions noted are these: protein: recombinant; tags: N-terminal GST; dsDNA, one strand shown. The method in brief:
as §1

The target of a further experiment is T8, ETS2 (Homo sapiens, UniProt P15036 1-469).
T8 sequence: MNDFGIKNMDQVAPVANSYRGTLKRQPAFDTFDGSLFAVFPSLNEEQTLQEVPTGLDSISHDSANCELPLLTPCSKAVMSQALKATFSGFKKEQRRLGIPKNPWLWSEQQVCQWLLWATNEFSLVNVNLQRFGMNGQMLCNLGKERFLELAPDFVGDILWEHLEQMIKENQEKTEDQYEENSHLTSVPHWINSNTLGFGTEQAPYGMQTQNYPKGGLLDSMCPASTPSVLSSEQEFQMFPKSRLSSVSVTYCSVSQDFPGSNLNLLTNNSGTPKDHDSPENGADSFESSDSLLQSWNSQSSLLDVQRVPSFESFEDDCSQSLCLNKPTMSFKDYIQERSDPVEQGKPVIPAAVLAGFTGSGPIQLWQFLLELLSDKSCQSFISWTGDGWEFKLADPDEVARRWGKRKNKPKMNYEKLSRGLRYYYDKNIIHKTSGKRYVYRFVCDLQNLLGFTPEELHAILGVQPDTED
The conditions noted are these: protein: recombinant; tags: N-terminal GST; dsDNA, one strand shown. Summed up: as §1

Another experiment concerns the target T9, SPDEF (Homo sapiens, UniProt O95238 1-335).
T9 sequence: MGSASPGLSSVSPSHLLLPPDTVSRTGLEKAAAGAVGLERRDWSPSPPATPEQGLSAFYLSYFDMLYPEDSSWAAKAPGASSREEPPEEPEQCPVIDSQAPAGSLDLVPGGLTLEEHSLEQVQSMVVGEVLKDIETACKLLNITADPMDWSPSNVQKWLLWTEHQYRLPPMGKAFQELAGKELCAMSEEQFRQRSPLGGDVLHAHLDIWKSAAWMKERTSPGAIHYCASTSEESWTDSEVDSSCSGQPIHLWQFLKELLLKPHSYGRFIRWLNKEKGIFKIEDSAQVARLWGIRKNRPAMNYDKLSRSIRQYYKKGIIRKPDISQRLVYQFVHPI
The settings on record: protein: recombinant; tags: N-terminal GST; dsDNA, one strand shown. Summed up:
as §1

The target of another experiment is T10, ETV7 (Homo sapiens, UniProt Q9Y603 1-341).
T10 sequence: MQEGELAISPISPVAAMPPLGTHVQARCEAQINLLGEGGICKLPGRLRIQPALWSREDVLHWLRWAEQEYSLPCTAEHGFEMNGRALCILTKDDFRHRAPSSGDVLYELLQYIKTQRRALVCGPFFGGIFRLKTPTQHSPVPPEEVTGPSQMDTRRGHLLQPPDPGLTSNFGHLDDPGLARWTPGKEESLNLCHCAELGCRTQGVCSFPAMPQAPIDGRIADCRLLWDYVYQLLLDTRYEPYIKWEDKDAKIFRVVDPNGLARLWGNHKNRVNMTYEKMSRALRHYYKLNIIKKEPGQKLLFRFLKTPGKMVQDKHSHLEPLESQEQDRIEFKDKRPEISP
The conditions noted are these: protein: recombinant; tags: N-terminal GST; dsDNA, one strand shown. Summed up: as §1

Another experiment has as its target T11, ELF5 (Homo sapiens, UniProt Q9UKW6-2 1-255).
T11 sequence: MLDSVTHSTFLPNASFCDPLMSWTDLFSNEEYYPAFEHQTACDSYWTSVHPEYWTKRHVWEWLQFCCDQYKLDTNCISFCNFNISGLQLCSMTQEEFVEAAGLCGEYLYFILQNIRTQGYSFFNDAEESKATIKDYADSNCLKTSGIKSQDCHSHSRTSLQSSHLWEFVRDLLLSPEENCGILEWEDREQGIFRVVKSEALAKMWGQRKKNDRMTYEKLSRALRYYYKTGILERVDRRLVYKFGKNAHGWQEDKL
The conditions noted are these: protein: recombinant; tags: N-terminal GST; dsDNA, one strand shown. The method in brief: as §1

For another experiment, the target named is T12, ETV3 (Homo sapiens, UniProt P41162-2 1-143).
T12 sequence: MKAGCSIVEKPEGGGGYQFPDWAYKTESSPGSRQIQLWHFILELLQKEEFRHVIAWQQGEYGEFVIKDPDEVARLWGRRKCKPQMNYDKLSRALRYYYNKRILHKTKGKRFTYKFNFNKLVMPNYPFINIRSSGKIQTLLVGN
The settings on record: protein: recombinant; tags: N-terminal GST; dsDNA, one strand shown. The method in brief: as §1

A further experiment deals with ETV6 (Homo sapiens, UniProt P41212 1-452). The conditions noted are these: protein: recombinant; tags: N-terminal GST; dsDNA, one strand shown. Summed up:
as §1

CRX, sequence (O43186 whole entry): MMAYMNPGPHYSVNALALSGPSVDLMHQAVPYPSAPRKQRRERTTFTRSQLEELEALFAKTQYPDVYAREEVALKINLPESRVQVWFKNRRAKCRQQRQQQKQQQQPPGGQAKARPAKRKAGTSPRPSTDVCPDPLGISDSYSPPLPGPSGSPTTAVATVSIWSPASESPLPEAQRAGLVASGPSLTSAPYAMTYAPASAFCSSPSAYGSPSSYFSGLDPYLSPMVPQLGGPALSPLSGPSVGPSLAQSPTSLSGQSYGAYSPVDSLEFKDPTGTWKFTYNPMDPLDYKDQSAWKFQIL
ETV5, sequence (P41161 whole entry): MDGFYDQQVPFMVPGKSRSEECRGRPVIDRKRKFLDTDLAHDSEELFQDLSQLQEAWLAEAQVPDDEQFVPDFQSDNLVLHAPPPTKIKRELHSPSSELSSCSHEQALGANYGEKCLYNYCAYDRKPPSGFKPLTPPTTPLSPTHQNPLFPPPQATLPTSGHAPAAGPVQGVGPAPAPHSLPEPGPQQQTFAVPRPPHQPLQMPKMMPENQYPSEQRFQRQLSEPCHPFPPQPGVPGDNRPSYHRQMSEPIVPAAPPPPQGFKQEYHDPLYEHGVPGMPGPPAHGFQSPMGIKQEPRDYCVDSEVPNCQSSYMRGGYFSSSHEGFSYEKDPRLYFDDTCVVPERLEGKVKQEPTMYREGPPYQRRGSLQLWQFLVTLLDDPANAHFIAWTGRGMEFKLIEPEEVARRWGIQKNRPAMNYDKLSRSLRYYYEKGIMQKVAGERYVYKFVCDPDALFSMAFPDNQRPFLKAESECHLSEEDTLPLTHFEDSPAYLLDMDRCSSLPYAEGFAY
ETV6, sequence (P41212 whole entry): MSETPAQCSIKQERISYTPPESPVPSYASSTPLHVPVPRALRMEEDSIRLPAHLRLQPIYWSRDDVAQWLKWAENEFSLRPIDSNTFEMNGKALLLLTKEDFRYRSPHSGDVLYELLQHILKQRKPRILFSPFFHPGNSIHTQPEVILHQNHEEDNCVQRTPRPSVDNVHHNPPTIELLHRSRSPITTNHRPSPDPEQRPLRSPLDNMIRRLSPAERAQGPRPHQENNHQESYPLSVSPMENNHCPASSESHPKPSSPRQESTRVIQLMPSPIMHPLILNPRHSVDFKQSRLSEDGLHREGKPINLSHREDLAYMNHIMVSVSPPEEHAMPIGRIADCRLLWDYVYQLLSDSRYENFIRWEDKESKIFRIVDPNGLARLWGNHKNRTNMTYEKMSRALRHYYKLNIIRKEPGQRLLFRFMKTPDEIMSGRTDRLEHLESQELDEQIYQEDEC
ETV1, sequence (P50549 whole entry): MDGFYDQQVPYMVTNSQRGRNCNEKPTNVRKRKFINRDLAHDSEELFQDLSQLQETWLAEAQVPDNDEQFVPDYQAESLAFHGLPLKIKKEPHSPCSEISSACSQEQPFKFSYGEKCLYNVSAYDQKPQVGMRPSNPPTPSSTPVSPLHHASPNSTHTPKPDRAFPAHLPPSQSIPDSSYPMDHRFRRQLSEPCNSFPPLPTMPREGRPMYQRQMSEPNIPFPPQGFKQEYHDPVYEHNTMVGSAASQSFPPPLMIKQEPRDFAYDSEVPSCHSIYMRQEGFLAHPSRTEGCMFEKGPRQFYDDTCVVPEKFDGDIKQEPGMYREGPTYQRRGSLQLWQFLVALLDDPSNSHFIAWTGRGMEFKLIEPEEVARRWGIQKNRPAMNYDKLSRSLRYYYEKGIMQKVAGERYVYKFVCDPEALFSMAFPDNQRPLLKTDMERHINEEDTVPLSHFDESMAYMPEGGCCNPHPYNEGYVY

Regarding CCTTGA, the binding signal with FEV is 1.19 fold enrichment (6-mer frequency, TF over GST control); with ETV5 it was 1.25 fold enrichment (6-mer frequency, TF over GST control); in the experiment with HSF1 it was 1.07 fold enrichment (6-mer frequency, TF over GST control); with SPIC, 1.27 fold enrichment (6-mer frequency, TF over GST control); in the experiment with ELF4, 1.22 fold enrichment (6-mer frequency, TF over GST control); with ELK4 it was 1.22 fold enrichment (6-mer frequency, TF over GST control). Moreover, the binding signal was 1.11 fold enrichment (6-mer frequency, TF over GST control) in the experiment with ETV2; 1.26 fold enrichment (6-mer frequency, TF over GST control) with ELF3; 1.16 fold enrichment (6-mer frequency, TF over GST control) with CRX; 1.17 fold enrichment (6-mer frequency, TF over GST control) in the experiment with ETV1; 1.27 fold enrichment (6-mer frequency, TF over GST control) with ERF; 1.17 fold enrichment (6-mer frequency, TF over GST control) with ETV3L. The binding signal was 1.2 fold enrichment (6-mer frequency, TF over GST control) with ETS2; 1.33 fold enrichment (6-mer frequency, TF over GST control) in the experiment with SPDEF; 1.14 fold enrichment (6-mer frequency, TF over GST control) with ETV7; 1.37 fold enrichment (6-mer frequency, TF over GST control) with ELF5; 1.19 fold enrichment (6-mer frequency, TF over GST control) with ETV3; 1.23 fold enrichment (6-mer frequency, TF over GST control) in the experiment with ETV6.

The values above are taken from paper PMC7862700, “An all-to-all approach to the identification of sequence-specific readers for epigenetic DNA modifications on cytosine”.
